# Measured values reported in the OligoGym collection.
# Legend:
# Experiment in all cases: pooled miR-30 sensor sort-seq; sequence = guide strand
# Details in all cases: shRNA
# DDB2 = target: DDB2
# DDAH1 = target: DDAH1
# DCX = target: DCX
# DNAJC13 = target: DNAJC13
# DOCK1 = target: DOCK1
# DNTTIP1 = target: DNTTIP1
# DOCK11 = target: DOCK11
# DNMT3L = target: DNMT3L
# DPRX = target: DPRX
# EEF1B2 = target: EEF1B2
# EHD3 = target: EHD3
# EIF4EBP2 = target: EIF4EBP2
# ELF2 = target: ELF2
# EIF3M = target: EIF3M
# Note: reference of the scale not given here.
sequence,measurement,setting,value
TCTCCTGTGACCACCATTCGGC,sensor-assay potency score (higher = more potent),DDB2,-0.886
TACAGTTTGCTGCTATGTCATC,sensor-assay potency score (higher = more potent),DDAH1,-1.54
TACAACTGTAAGACAACTGGGA,sensor-assay potency score (higher = more potent),DCX,0.406
TTTAGTTCCAAGATAACCTTGG,sensor-assay potency score (higher = more potent),DDB2,0.69
TCCATCGAACACGTCGATCGTC,sensor-assay potency score (higher = more potent),DDB2,-0.818
TTTGCCGTCCATGTTCAGCAGG,sensor-assay potency score (higher = more potent),DDB2,-0.642
ATCTCTACTATATTGAGCTGAA,sensor-assay potency score (higher = more potent),DDAH1,-0.824
TTTCATCTCTACTATATTGAGC,sensor-assay potency score (higher = more potent),DDAH1,-0.645
TAATATCCGGTAAGAATCCAGA,sensor-assay potency score (higher = more potent),DDB2,-0.584
TTCTCTTATATGGACTGTCTAT,sensor-assay potency score (higher = more potent),DCX,-0.935
TTGATCACAATGCTGTTCCTTA,sensor-assay potency score (higher = more potent),DCX,0.503
TTAAAGAACTTACCACACGTGG,sensor-assay potency score (higher = more potent),DCX,-0.728
TTGGGATTGACATTCTTGGTGT,sensor-assay potency score (higher = more potent),DCX,0.0923
TACAACTTTTGAAATTAGGATC,sensor-assay potency score (higher = more potent),DDB2,-0.816
TAATACAATCTCGGAGGTCTTC,sensor-assay potency score (higher = more potent),DDB2,-0.478
TACTATATTGAGCTGAAGTTTT,sensor-assay potency score (higher = more potent),DDAH1,-1.16
TAAAGTTGCATTTTCATCTTTC,sensor-assay potency score (higher = more potent),DDAH1,0.237
TAAAACATCTCCGCCATCTAAA,sensor-assay potency score (higher = more potent),DDAH1,-0.943
TTGTATACAAGTCATAAGGGAT,sensor-assay potency score (higher = more potent),DCX,-0.914
TAAACCTTTGCACTTTCTGGAT,sensor-assay potency score (higher = more potent),DDAH1,-0.647
TTTATTTCCATAGCAAACTGGA,sensor-assay potency score (higher = more potent),DCX,-0.272
TTTCTGGATACTCTTCCGGGGT,sensor-assay potency score (higher = more potent),DDAH1,-1.06
TATCTTTCAGTTCTTCTCGTGT,sensor-assay potency score (higher = more potent),DNAJC13,-0.0145
TTAGAGTCCTGTGATGACCTGT,sensor-assay potency score (higher = more potent),DOCK1,0.59
TGAGTCACTACAAACTCGCTCA,sensor-assay potency score (higher = more potent),DNTTIP1,-0.249
AACACTTTTGTCAACTTCGTGT,sensor-assay potency score (higher = more potent),DOCK1,0.131
TTGATGTAGATTCTTCCTCTGG,sensor-assay potency score (higher = more potent),DNTTIP1,-0.475
TAGAACCACATGCTAGTCTGGG,sensor-assay potency score (higher = more potent),DNTTIP1,-0.495
TTCTTTGTTCTCGTCGTGCATG,sensor-assay potency score (higher = more potent),DOCK1,-1.13
TTCTTGAACTAAACTGTCGGTG,sensor-assay potency score (higher = more potent),DOCK11,-0.436
TTATACATCATCACTACACAGC,sensor-assay potency score (higher = more potent),DOCK1,-0.419
TTTCACATCGTTGACGATCGTT,sensor-assay potency score (higher = more potent),DOCK1,-0.0463
TTCCTCTAGCTTCAGATCCAGG,sensor-assay potency score (higher = more potent),DNTTIP1,-1.66
TTGATCTTCTTTAATTAGCCGC,sensor-assay potency score (higher = more potent),DOCK11,-0.638
TACTTGTTGAAGACAGTCTGGA,sensor-assay potency score (higher = more potent),DNTTIP1,0.302
TTTTGTATGCATAACTTCCAGA,sensor-assay potency score (higher = more potent),DOCK11,-0.169
TTGAACTAAACTGTCGGTGTTG,sensor-assay potency score (higher = more potent),DOCK11,-0.114
TTTCGTTCTCATACTGCTCGGC,sensor-assay potency score (higher = more potent),DOCK1,0.184
TTAACAGTCTCAAACCAGCGTG,sensor-assay potency score (higher = more potent),DOCK1,-0.984
TGAAACTTGTTGTCATCTGTGA,sensor-assay potency score (higher = more potent),DNTTIP1,0.435
TTCACTATAATGGACATCCATC,sensor-assay potency score (higher = more potent),DOCK11,-1.02
TTGCTTTATGCAACCAGCCTTG,sensor-assay potency score (higher = more potent),DOCK11,-0.849
TATACTTTCTCATCTTCTCCAC,sensor-assay potency score (higher = more potent),DNTTIP1,0.0054
TTCTCTTCCAACAAGTATGTGG,sensor-assay potency score (higher = more potent),DOCK11,-0.568
TTTAGCTGTCCTGTGCACCTTC,sensor-assay potency score (higher = more potent),DOCK11,0.773
TATCATTTCGAACATCACCAGG,sensor-assay potency score (higher = more potent),DOCK1,-1.26
TGAACCTGGAGACTTCCGCAGC,sensor-assay potency score (higher = more potent),DNMT3L,-0.928
TTTGGTTTCCATACCATGCCGG,sensor-assay potency score (higher = more potent),DNTTIP1,-0.318
TTCAATATTGCTATCATCGTAG,sensor-assay potency score (higher = more potent),DOCK11,0.383
TCATCGTACACAGACACCGTGA,sensor-assay potency score (higher = more potent),DOCK1,-0.406
TTCGTAACGTGTAACCTCGGTA,sensor-assay potency score (higher = more potent),DOCK1,-0.19
TTTCTTGAACTAAACTGTCGGT,sensor-assay potency score (higher = more potent),DOCK11,0.142
TTCACATCGTTGACGATCGTTG,sensor-assay potency score (higher = more potent),DOCK1,-0.549
TTGGTTTCCATACCATGCCGGC,sensor-assay potency score (higher = more potent),DNTTIP1,-0.684
TACATCATCACTACACAGCTTC,sensor-assay potency score (higher = more potent),DOCK1,0.384
TAACAGTCTCAAACCAGCGTGG,sensor-assay potency score (higher = more potent),DOCK1,-0.364
TTTATCATTATGTTCCAAGGGT,sensor-assay potency score (higher = more potent),DNTTIP1,0.164
TTTCGTAACGTGTAACCTCGGT,sensor-assay potency score (higher = more potent),DOCK1,0.0583
TTTCAATTCCTCTAGCTTCAGA,sensor-assay potency score (higher = more potent),DNTTIP1,-0.665
TGATCTTAGATAACTATCCAAG,sensor-assay potency score (higher = more potent),DOCK11,-1.04
TTAGACTTTTTTCGTAACGTGT,sensor-assay potency score (higher = more potent),DOCK1,-0.535
TAAACTGTCGGTGTTGATCTGA,sensor-assay potency score (higher = more potent),DOCK11,0.463
TTGGAGACACACCTCAACCAAC,sensor-assay potency score (higher = more potent),DOCK1,-1.22
TCGATGACCCGTGTACACCAGG,sensor-assay potency score (higher = more potent),DPRX,-1.09
TATCTGTTCCAACTTTATCATC,sensor-assay potency score (higher = more potent),EEF1B2,-1.68
TTGAATGCTTCTGACGCACTCC,sensor-assay potency score (higher = more potent),EEF1B2,0.113
TTGATGACTTCTGAGAACTCAT,sensor-assay potency score (higher = more potent),EHD3,-0.245
TAGGAAAGAACAGAGCTCCTGG,sensor-assay potency score (higher = more potent),EHD3,0.716
AATAGTCATGAGGTAGCTGCGC,sensor-assay potency score (higher = more potent),EIF4EBP2,-0.823
TTGTTCAAATTGTTTACTTCTA,sensor-assay potency score (higher = more potent),EIF4EBP2,-0.655
TTCACTTTTGTCATCATCTATG,sensor-assay potency score (higher = more potent),ELF2,-0.773
TTTATCTTGAAGTAGATCTAAA,sensor-assay potency score (higher = more potent),ELF2,-0.649
TATGTTTTTCGGCATATCCTTG,sensor-assay potency score (higher = more potent),ELF2,-0.943
TAAAGTAGTCTTAAAAGGGTGT,sensor-assay potency score (higher = more potent),EIF3M,0.205
TTTCTGTCATAAATGATTCGAG,sensor-assay potency score (higher = more potent),EIF4EBP2,-0.301
TTGTCTTATCTGTACAGTGTGC,sensor-assay potency score (higher = more potent),ELF2,-0.612
TTCTGTCATAAATGATTCGAGT,sensor-assay potency score (higher = more potent),EIF4EBP2,-1.23
TTGTTCAAGTTGTTCAAATTGT,sensor-assay potency score (higher = more potent),EIF4EBP2,-0.233
TCGCTGATGGCCACGGTGCGGG,sensor-assay potency score (higher = more potent),EIF4EBP2,-1.63
TTTGTCATCATCTATGACCACT,sensor-assay potency score (higher = more potent),ELF2,-0.807
TGATTCGAGTTCCTCCCGGTGT,sensor-assay potency score (higher = more potent),EIF4EBP2,-0.789
TTGTTCTTCTGCCACATCTTGC,sensor-assay potency score (higher = more potent),ELF2,-0.939
TAGTAGTATCTCAAAGCTCGTC,sensor-assay potency score (higher = more potent),ELF2,-0.0908
TTGATAGTCTCATTACAGGTGT,sensor-assay potency score (higher = more potent),ELF2,-0.336
